TEAD-YAP inh: TEAD-YAP interaction inhibition | HEK-TIYL cells, TEAD-Gal4/YAP UAS-luciferase luminescence | inhibition, % at 9.12 µM | actives 1.4% (n = 640,000); in the data active = inhibition above about 32%
GPR151 activ: activates the human receptor GPR151. Q8TDV0. PathHunter beta-arrestin GPR151 cells, luminescence. activation, % at 11.2 µM. actives 1% (n = 650,000). AID 1508602; in the data active = activation above about 4.9%
FBW7 act: human FBW7 E3 ligase activation, primary screen; Q969H0; AlphaScreen FBW7–phospho-cyclin E peptide binding, activator screen; normalized activity (activation), % at 26.1 µM; actives 0.13% (n = 650,000); AID 1259310; in the data active = normalized activity above about 1.9%;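 also: purified mutant Fbw7 with reduced substrate affinity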
MITF primary: inhibitors of human MITF; AlphaScreen MITF homodimerization, bead proximity signal; inhibition, % at 2.6 µM; actives 0.91% (n = 650,000); AID 1259374; in the data active = inhibition above about 50%
GPR151 confirm: human GPR151 activation, confirmation screen. shares compounds with GPR151 activ. GPR151 PathHunter beta-arrestin cells, luminescence, 90 min; % of EA-reagent control over plate median. activation, % at 11.2 µM. 6,700 tested, under 10 active. AID 1508609;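 active = mean percent activation across replicates above the confirmation screen cutoff of 4.91%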
GPR119 ag: counter-screen for GPR151 activators: effect on human GPR119; actives 0.3% (n = 6,700); activation, % at 11.2 µM; AID 1508611; shares compounds with GPR151 activ; GPR119 PathHunter beta-arrestin cells, luminescence, 90 min; 0 = compound-well median, 100 = enzyme-acceptor control;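 active = mean percent activation in the counterscreen above 29.09%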;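 also: counterscreen on off-target GPR119 to flag nonselective hits from the GPR151 activator screen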
Target sequence (Q8TDV5 whole entry, looked up): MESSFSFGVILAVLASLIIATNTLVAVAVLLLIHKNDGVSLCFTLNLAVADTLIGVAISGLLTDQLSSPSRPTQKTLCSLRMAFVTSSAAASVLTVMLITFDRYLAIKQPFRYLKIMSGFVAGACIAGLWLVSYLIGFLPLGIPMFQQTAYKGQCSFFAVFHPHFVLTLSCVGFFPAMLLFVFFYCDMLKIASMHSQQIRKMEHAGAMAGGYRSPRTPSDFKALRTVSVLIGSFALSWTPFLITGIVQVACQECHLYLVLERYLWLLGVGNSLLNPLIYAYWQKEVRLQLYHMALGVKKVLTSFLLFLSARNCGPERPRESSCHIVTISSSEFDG
Large screens that a line does not name were inactive (follow-up assays come after a bar, where shown). Most compounds without a hit are left out; they make up all but 3.5% or so of the library.

CCOc1ccc(NC(=O)CNC(=O)c2ccc(C(C)(C)C)cc2)cc1	GPR151 activ 9.1 | GPR151 confirm inactive | GPR119 ag inactive
CC(C)NC(=O)c1ccc2c(=O)n(Cc3ccc(Cl)cc3)c(=S)[nH]c2c1	GPR151 activ 6.1 | GPR151 confirm inactive | GPR119 ag inactive
CC(=O)N1CCCN(c2nc3cc(C)cc(C)c3cc2C#N)CC1	GPR151 activ 7.2 | GPR151 confirm inactive | GPR119 ag inactive
CC(C)CCNC(=O)c1cc2c(s1)CS(=O)(=O)C2	GPR151 activ 6.5 | GPR151 confirm inactive | GPR119 ag inactive
Cc1ccc(NC(=O)C2CC(=O)N(c3ccc(F)cc3)C2)c(C)c1 (configuration not stated)	GPR151 activ 19 | GPR151 confirm inactive | GPR119 ag inactive
COc1ccc(OC)c(-c2cc(C(=O)N/N=C/c3c(C)nn(-c4ccccc4)c3C)[nH]n2)c1	GPR151 activ 5.2 | GPR151 confirm inactive | GPR119 ag inactive
CN1CCN(C(=O)/C=C/c2c(Cl)cccc2Cl)CC1	GPR151 activ 7.2 | GPR151 confirm inactive | GPR119 ag inactive
COC(=O)CN1C(=O)C2(OCCCO2)c2cc(C)ccc21	none
CC(=O)Nc1ccc(S(=O)(=O)Nc2sc3c(c2C(N)=O)CCC(C)C3)cc1 (configuration not stated)	none
CC(C)c1ccc(C(O)Cc2nc3ccccc3n2C)cc1 (configuration not stated)	none
Nn1c(COc2ccccc2)nnc1SCC(=O)Nc1cccc(Br)c1	none
CCCCOCC(O)Cn1c2ccccc2c2ccccc21 (configuration not stated)	none
O=C(NCc1ccncc1)c1ccc(OC2CCN(C3CCSC3)CC2)cc1 (configuration not stated)	GPR151 activ 9.7 | GPR151 confirm inactive | GPR119 ag inactive
COc1cc(OC)c(/C=C2/NC(=O)N(Cc3ccc(F)cc3)C2=O)c(OC)c1	GPR151 activ 6.2 | GPR151 confirm inactive | GPR119 ag inactive
CC1=NC2(CCN(C(=O)NC(C)C)CC2)N=C1c1ccccc1	GPR151 activ 9.1 | GPR151 confirm inactive | GPR119 ag inactive
CN1/C(=C\C=N\NC(=S)Nc2cccnc2)C(C)(C)c2ccccc21	GPR151 activ 7.4 | GPR151 confirm inactive | GPR119 ag inactive
O=C(NC1CCS(=O)(=O)C1)/C(=C/c1cn(-c2ccccc2)nc1-c1cccs1)NC(=O)c1ccccc1 (configuration not stated)	GPR151 activ 5.8 | GPR151 confirm inactive | GPR119 ag inactive
COc1ccccc1N1C(=O)/C(=C2/C(=O)N(C(C)=O)c3ccccc32)SC1=S	GPR151 activ 6.5 | GPR151 confirm inactive | GPR119 ag inactive
CCCC(=O)Nc1c(CC)c(CCC)nc2ccccc12	none
O=C(Nc1ccc2[nH]ncc2c1)[C@H]1CCN(C(=O)[C@H](O)CSc2ccc(Br)cc2)C1	none
O=C1C(CCCNC(=S)NC2CCCCC2)NC(=S)N1C1CCCCC1 (configuration not stated)	GPR151 activ 9.8 | GPR151 confirm inactive | GPR119 ag inactive
O=C(CCCCCn1c(=S)[nH]c2cc3c(cc2c1=O)OCO3)NCc1cccnc1	GPR151 activ 5.9 | GPR151 confirm inactive | GPR119 ag inactive
CCCCNc1nnc(SCC(N)=O)s1	none
Cc1cnn(C(=S)NCc2ccco2)c1	GPR151 activ 5.1 | GPR151 confirm inactive | GPR119 ag inactive
CCCOc1ccc(OCCCNC(C)CC)cc1 (configuration not stated)	none
Cc1ccc(NC(=O)CCCCCN2C(=O)c3ccccc3C2=O)cc1	none
COc1ccc(/C=C2/C(=O)NC(=O)N(CCc3ccc(OC)c(OC)c3)C2=O)c(OC)c1	none
O=C1c2cccc([N+](=O)[O-])c2C(=O)N1c1ccc(Oc2ccc3ccccc3c2)cc1	none
Cc1ccc(C(=O)NCc2ccco2)c(Cl)c1	GPR151 activ 8.7 | GPR151 confirm inactive | GPR119 ag inactive
CC(C)(C)c1ccc(C(=O)N/N=C/c2ccc(O)c([N+](=O)[O-])c2)cc1	GPR151 activ 5.1 | GPR151 confirm inactive | GPR119 ag inactive
Nc1nc2ncc(CNc3ccc(C(=O)N[C@@H](CCC(=O)O)C(=O)O)cc3)nc2c(=O)[nH]1	GPR151 activ 5.6 (no result: TEAD-YAP inh) | GPR151 confirm inactive | GPR119 ag inactive
COC(=O)C1=C(C)N(c2ccc(C(C)C)cc2)C(=O)/C1=C\c1cc(Br)ccc1OC	GPR151 activ 10.7 | GPR151 confirm inactive | GPR119 ag inactive
O=C1c2ccccc2C(=O)N1CCCCN(C(=O)c1ccc([N+](=O)[O-])cc1)c1ccc(Cl)cc1	none
CCN1C(=O)C(O)(CC(=O)c2cccc(Br)c2)c2ccccc21 (configuration not stated)	none
CCOC(=O)CSc1nc2nccnc2c(=O)n1Cc1ccccc1	GPR151 activ 5.0 | GPR151 confirm inactive | GPR119 ag inactive
O=C(c1ccc2c(c1)OCO2)N1CCN(c2ccc(Cl)cc2)CC1	GPR151 activ 5.5 | GPR151 confirm inactive | GPR119 ag inactive
CCOCCCNC(=S)N1CCC(NC(=O)c2ccco2)CC1	GPR151 activ 5.9 | GPR151 confirm inactive | GPR119 ag inactive
CNc1ccccc1P(=O)(O)O	GPR151 activ 6.3 | GPR151 confirm inactive | GPR119 ag inactive
C=CCNC(=O)c1cc(I)ccc1NC(=O)c1cccnc1	GPR151 activ 5.7 | GPR151 confirm inactive | GPR119 ag inactive
Cc1ccc(OCC(=O)Nc2ccc3oc(=O)ccc3c2)c(C)c1	GPR151 activ 5.5 | GPR151 confirm inactive | GPR119 ag inactive
COc1cc(CN2CCN(c3ccc([N+](=O)[O-])cc3)CC2)cc([N+](=O)[O-])c1O	none
COc1ccc(NC(=O)CNS(=O)(=O)c2cccc3nonc23)cc1Cl	none
COc1ccc(-c2cc(C(F)(F)F)n3nc(C(=O)N4CCN(c5ccccc5Cl)CC4)cc3n2)cc1	GPR151 activ 6.1 | GPR151 confirm inactive | GPR119 ag inactive
Cc1cc(I)ccc1NC(=O)Cc1ccccc1	GPR151 activ 6.1 | GPR151 confirm inactive | GPR119 ag inactive
Cc1ccc(C2CC(=O)n3nc(N)nc3N2)cc1 (configuration not stated)	GPR151 activ 5.9 | GPR151 confirm inactive | GPR119 ag inactive
O=C(Cc1cccs1)NCC1(c2ccc(F)cc2)CC1	GPR151 activ 11.8 | GPR151 confirm inactive | GPR119 ag inactive
O=c1/c(=C\c2ccccc2)sc2nc3ccccc3n12	none
OCCOc1ccc(CN2CCN(Cc3ccc(F)c(F)c3)C(CCO)C2)cc1 (configuration not stated)	GPR151 activ 6.8 | GPR151 confirm inactive | GPR119 ag inactive
O=[N+]([O-])c1ccc(-c2nc(-c3ccccc3Cl)no2)cc1	none
CC(C)(C)c1ccc(C(=O)N2N=C(C(F)F)CC2(O)C(F)F)cc1 (configuration not stated)	none
Cc1[nH]c2ccccc2c1CCNC(=O)/C(=C/c1ccccc1)NC(=O)c1ccccc1Cl	none

Screens as filed in PubChem BioAssay.
